Screening data (PubChem BioAssay)
The list is a sample of the results.
aSyn UTR act = Activators via SNCA 5'UTR binding, MLPCN; activity score, % (tested at 7.5 µM), hits read low; AID 1814; 7.1% of 300,000 active; alpha-synuclein 5'UTR reporter, activators screen; in the data active means activity score below about -60%
Each line names hits and unclear results; the compound was inactive in the other large screens.

O=C(COC(=O)c1ccccn1)Nc1nc(-c2ccccc2)cs1	aSyn UTR act -79.8
O=C1/C(=C/c2ccc(O)c(O)c2)SC(=S)N1Nc1ccccc1	aSyn UTR act -146
CN(C)C(CNC(=O)c1cc2ccccc2oc1=O)c1ccccc1 (configuration not stated)	aSyn UTR act -162
CC1=Nn2c(nc3sc4c(c3c2=O)CCCC4)SC1	aSyn UTR act -142
COC(=O)c1cc(-c2ccc(C)cc2)n[nH]1	aSyn UTR act -106.3
O=C1OCCC1Sc1nnc(-c2ccc3c(c2)OCO3)o1 (configuration not stated)	none
O=C1c2ccccc2S(=O)(=O)N1CC1CC(c2ccccc2)=NO1 (configuration not stated)	aSyn UTR act -143.7
COc1ccc2nc(Nc3nc(CSc4nc5ccccc5[nH]4)cc(=O)[nH]3)nc(C)c2c1	none
CCc1ccc(/C=C2\SC(=S)N(CCC(=O)Nc3cc(C)on3)C2=O)cc1	none
O=C(COc1ccc(F)cc1)c1ccc2c(c1)CCCC2	aSyn UTR act -133.5
COc1ccc(N=C/C=C2\C=C(c3ccccc3)OC(C)(C)O2)cc1	aSyn UTR act -135
Cc1cccc(C(=O)N2CCc3cc(-c4nc(NC(=O)CN5CCCC5)sc4C)ccc32)c1	aSyn UTR act -71.2
c1ccc2c(c1)oc1c(NCC3CCCO3)ncnc12 (configuration not stated)	aSyn UTR act -178
O=C(CNC(=O)c1cccs1)c1ccc(Cl)cc1	aSyn UTR act -89
Cc1c(-c2ccccc2)[n+](=O)c(-c2ccc(Br)cc2)c(C)n1[O-]	aSyn UTR act -102
O=C(COc1ccccc1C(=O)c1cnn(-c2ccccc2)c1)Nc1ccccc1	aSyn UTR act -72.6
COc1ccc(C(=O)CSc2nnn(-c3cccc(NC(C)=O)c3)n2)cc1	aSyn UTR act -119.4
CCOc1ccc(Nc2n[nH]c(=S)s2)cc1	aSyn UTR act -112
COc1cc2c(cc1OC)-c1cc(NC3CCCCCCC3)nc(=O)n1CC2	none
COc1ccc(C(=O)NNC(=S)Nc2ccccc2)cc1	aSyn UTR act -207.2
COc1cccc2cc(C(=O)NCc3ccco3)c(=Nc3ccc(C(=O)O)cc3)oc12	aSyn UTR act -90.4
O=C(O)c1ccccc1OCc1nc2ccccc2s1	aSyn UTR act -146
O=C(NC(=S)NCc1nc2ccccc2[nH]1)c1ccc(F)cc1	aSyn UTR act -119.2
COc1ccc(C)cc1Nc1c2c(nc3ccccc13)CCC2	none
Cc1cccc(CS(=O)(=O)c2ncc(Cl)c(C(=O)Nc3nnc(C(C)C)s3)n2)c1	aSyn UTR act -98
COc1ccc(/C(C)=N/NC(=O)c2ccccc2N)cc1	aSyn UTR act -92.0
CCc1nnc(NC(=O)C=C(C)C)s1	aSyn UTR act -140
Nc1ccc2nc(SCC(=O)Nc3ccc(N4CCOCC4)c(Cl)c3)sc2c1	aSyn UTR act -174
CCOC(=O)c1c(C)[nH]c(C(=O)N/N=C/c2cccc(OC)c2)c1C	aSyn UTR act -104.3
COc1cc(OC)c(OC)cc1/C=C/c1cc(C(F)(F)F)[nH]c(=O)n1	aSyn UTR act -121
CCN(CC)CCNC(=O)/C(=C/c1cn(C)c2ccccc12)NC(=O)c1ccc(OC)c(OC)c1	aSyn UTR act -63.9
S=C(NCc1ccco1)Nc1ccc(Br)cc1Cl	aSyn UTR act -141.0
Nc1nc(COc2ccccc2C=O)nc(Nc2ccccc2)n1	aSyn UTR act -118.6
CCSc1nn2c(=O)c3ccccc3nc2s1	aSyn UTR act -120
Cc1ccc(C(=O)OCC(=O)c2c[nH]c3ccccc23)cc1	aSyn UTR act -147
COc1ccc2[nH]c3c(NCCCOC(C)C)ncnc3c2c1	aSyn UTR act -138.5
CCOc1ccc(Nc2nc(-c3sc(N)nc3C)cs2)cc1	aSyn UTR act -70
CCN1CCN(C(=O)c2ccc(-c3nc4ccccc4s3)s2)CC1	aSyn UTR act -66
Fc1ccc(-n2ncc3c(SCc4cccnc4)ncnc32)cc1	aSyn UTR act -138
CCn1nc(C)c(/C=N/NC(=O)c2c[nH]c3ccccc23)c1C	aSyn UTR act -175
O=C1CCC(O)CCN1CCSc1ccccc1 (configuration not stated)	aSyn UTR act -93
CC[C@@]1(O)C(=O)OCc2c1cc1n(c2=O)Cc2cc3c(N)cccc3nc2-1	none
Cc1ccc(OCC(=O)N2CCc3ccccc32)cc1	aSyn UTR act -121
C(=N\Nc1nc(-c2ccccc2)cs1)/c1cccs1	aSyn UTR act -233
O=C(c1cc(-c2ccc3c(c2)OCO3)on1)N1CCCCC1	none
Sc1oc(-c2ccccc2)cc1C=Nc1ccccc1	aSyn UTR act -117
Cc1cccn2c1nc(=S)n2C(=O)c1ccco1	aSyn UTR act -264.5
Cc1ccc(Nc2nc(-c3cccnc3)cs2)cc1Cl	aSyn UTR act -175
COc1ccc(-c2ccc(C3C(C#N)=C(N)Oc4n[nH]c(C)c43)o2)cc1 (configuration not stated)	aSyn UTR act -65
O=C(Cc1ccc(-c2ccccc2)cc1)Nc1ccccn1	aSyn UTR act -118
O=C(NC(Nc1nc2ccc([N+](=O)[O-])cc2s1)(C(F)(F)F)C(F)(F)F)c1cccnc1	none
Cc1cccc(-c2nsc(SCC(=O)Nc3ccc4c(c3)OCO4)n2)c1	aSyn UTR act -96
O=C(N[C@H]1CC1c1ccccc1)c1ccc([N+](=O)[O-])cc1 (some centres not stated)	aSyn UTR act -106.7
CC(=O)COc1ccc2c(C)c(C)c(=O)oc2c1	aSyn UTR act -118.3
Cc1ccccc1-c1nnn(Cc2ccc(F)cc2Cl)n1	aSyn UTR act -86
O=C(c1cc2cc([N+](=O)[O-])ccc2s1)N1CCCCC1	aSyn UTR act -70.8
Cc1cccc(Nc2nnc(SCC(=O)NC(=O)Nc3ccc4c(c3)OCCO4)s2)c1	aSyn UTR act -95.2
COc1ccc(-c2cc(=O)c3ccccc3[nH]2)cc1	aSyn UTR act -79
O=C(CSc1ccccn1)c1ccc(F)cc1	aSyn UTR act -130.0
COc1ccc(C(=O)NNC2=Nc3cccc4cccc2c34)cc1	none
CCC(=O)NCCc1nc2cc(NC(=O)c3ccc(Cl)cc3)ccc2n1C	aSyn UTR act -175
COc1ccc(OCc2cc(C(=O)NCC3CCOCC3)no2)c(Cl)c1	aSyn UTR act -140.1
CCc1ccc(Oc2cc(C)nc(N)n2)cc1	aSyn UTR act -92
CC(=O)Nc1sc(N/N=C\c2cccc(Cl)c2)nc1-c1cccs1	aSyn UTR act -82
COc1ccc(-c2nc3ncccn3c2Br)cc1	aSyn UTR act -148.1
O=C(Nc1ccc2c(c1)nc1n2CCN(Cc2ccccc2)C1)c1cccs1	aSyn UTR act -91
COc1cc(OC)cc(C(=O)O/N=C(\N)c2ccccn2)c1	aSyn UTR act -130
Clc1cccc(Oc2cnc3ccccc3n2)c1	aSyn UTR act -66
O=C(NCC1CCCO1)c1ccccc1-c1nc(-c2ccc(Cl)cc2)no1 (configuration not stated)	aSyn UTR act -74
Cc1ccc(NC(=O)Nc2ccc(Cl)cc2)c(Br)c1	aSyn UTR act -154.9
COc1ccc(OCc2cnc(Cl)s2)cc1	aSyn UTR act -82
Cc1ccc(NC(=O)c2cc(F)c(F)cc2Cl)nc1	aSyn UTR act -130
COc1ccccc1Oc1nnnn1-c1ccc(C(N)=O)cc1	aSyn UTR act -71
O=C(Nc1ccccn1)c1ccc(C(=O)Nc2ccccn2)cc1	aSyn UTR act -104.3
CC1CCN(c2ccc(NC(=O)c3ccc(Br)o3)cc2)CC1	aSyn UTR act -143.7
c1ccc(-c2nc(-c3ccncc3)no2)cc1	aSyn UTR act -141
O=c1c2ccccc2nnn1COc1ccc(F)cc1Cl	aSyn UTR act -118
COCC(C)N1CCC(Oc2cccc(C(=O)NCCc3ccccc3)c2)CC1 (configuration not stated)	aSyn UTR act -72
COc1cc(OC)cc(C(=O)Nc2ccc(C(=O)c3ccncc3)cc2)c1	aSyn UTR act -72
